Screens (PubChem)
eLon inh: E. coli protease La inhibition; P0A9M0; purified E. coli Lon protease, fluorescence polarization; inhibition, % at 7.94 µM; 0.42% of 360,000 active; in the data active means inhibition above about 13%, passing the limit was not always enough;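 further: 0% = enzyme with probe and DMSO and 100% = no enzyme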
RTF Ca sens act: increases calcium sensitivity of human cardiac regulated thin filaments; IANBD-labeled TnC RTF fluorescence at EC20 calcium; 0% EC20 calcium, 100% full calcium; P19429+P45379; AID 493008; 0.24% of 340,000 active; activation, % at 7.2 µM;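 active means activation above the mean over all tested compounds plus 3 SD, cut at about 30% in these data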;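 further: rise in fluorescence read as greater calcium sensitivity of cardiac thin filaments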
RTF Ca sens inh: cardiac RTF calcium desensitization; 0.12% of 340,000 active; IANBD-labeled cardiac RTF, Ca2+ fluorescence; inhibition, % at 7.15 µM; AID 493244;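 active means inhibition above the mean inhibition of all tested compounds plus 3 SD, cut at about 17% in these data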;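 further: assay run at fixed EC70 calcium of 1.6 mM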
Keap1 Nrf2 FP: disrupts human Keap1 binding to Nrf2 peptide | Q14145 | Keap1 Kelch-Nrf2 peptide fluorescence polarization, 1536-well | inhibition, % at 9.4 µM | 0.15% of 340,000 active; in the data active means inhibition above about 12%;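 further: human Keap1 Kelch domain with fluorescein labeled Nrf2 9mer peptide probe; 0% = neutral control wells and 100% = peptide positive control; higher means more block of Keap1 binding to Nrf2 peptide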
C-LANA FP: blocks KSHV LANA C-terminal domain binding to DNA; MBP-C-LANA/FAM-LBS DNA binding, fluorescence polarization; inhibition, % at 9 µM; 0.078% of 340,000 active;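 active means highest replicate inhibition at or above 60% at 9 µM, even if other replicates fall short; inactive means all replicates below 60% inhibition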;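 further: 0% = neutral control wells and 100% = 4 µM acridine orange control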
EBV gp42 block: blocks Epstein-Barr virus glycoprotein 42 binding; 0.42% of 220,000 active; Fluorescence polarization binding assay, mP read-out; inhibition, % (tested at 21.74 µM); Q1HVG2; in the data active means inhibition above about 50%
Target sequence (Q1HVG2 whole entry, looked up): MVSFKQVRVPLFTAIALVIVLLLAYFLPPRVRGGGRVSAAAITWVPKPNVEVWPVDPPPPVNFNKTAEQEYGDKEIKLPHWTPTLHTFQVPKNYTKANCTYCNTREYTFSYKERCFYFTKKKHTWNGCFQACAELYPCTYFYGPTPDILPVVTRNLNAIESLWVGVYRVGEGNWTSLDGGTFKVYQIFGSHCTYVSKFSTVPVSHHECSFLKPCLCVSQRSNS
RTF inh confirm: cardiac RTF calcium sensitivity inhibition, confirmation; shares compounds with RTF Ca sens inh; reconstituted cardiac thin filaments, calcium sensitivity fluorescence; inhibition, % at 7.15 µM; 8% of 360 active; AID 504635; in the data active means inhibition above about 18%
* marks the source's active call; other numbers are inactive results; ! = not active in a repeat. Shown are actives, neighbours in structure and some others; about 0.98% of the full set was active somewhere.

`CC(O)c1nc2ccccc2n1CCOc1ccccc1` (configuration not stated) gave eLon inh -5, RTF Ca sens act -2, RTF Ca sens inh -6, Keap1 Nrf2 FP 2, C-LANA FP 1 and EBV gp42 block -18.
For Cn1nc(N)c2c(-c3ccccc3)c(C#N)c(N)nc21 the results were eLon inh 22, RTF Ca sens act 0, RTF Ca sens inh 17*, Keap1 Nrf2 FP -2, C-LANA FP 2, EBV gp42 block -12 and RTF inh confirm -4.
Screening COc1ccccc1CCC(=O)Nc1ccc2c(c1)c(=O)n(C)n2C returned eLon inh -12.
Screening CCn1c(=O)cc(SCC(=O)Nc2cccc(C)n2)c2ccccc21 returned eLon inh 3, RTF Ca sens act -4, RTF Ca sens inh 18*, Keap1 Nrf2 FP 2, C-LANA FP 1, EBV gp42 block 1 and RTF inh confirm -4.
O=C(N/N=C/c1cn(Cc2cccc(F)c2)c2ccccc12)c1cc(O)cc(O)c1 was read as eLon inh -1, RTF Ca sens act -15, RTF Ca sens inh 21*, Keap1 Nrf2 FP 0, C-LANA FP 19 and RTF inh confirm 6.
CCOC(=O)C1=C(C)N(Cc2ccc(C(=O)O)cc2)C(=O)NC1c1ccc([N+](=O)[O-])cc1 (configuration not stated) was read as eLon inh -1, RTF Ca sens act 6, RTF Ca sens inh 18*, Keap1 Nrf2 FP -5, C-LANA FP 1, EBV gp42 block 5 and RTF inh confirm -2.
C/C(O)=C\c1nc2ccccc2oc1=O was read as eLon inh 11, RTF Ca sens act 2, RTF Ca sens inh 1, Keap1 Nrf2 FP -3, C-LANA FP 0 and EBV gp42 block 5.
`CCOC(=O)C(=C1Nc2ccccc2N1)n1c(-c2cnccn2)nc2ccccc21` gave eLon inh -6.
Screening Cc1ccc(N(CC(=O)NC2CCCC2)C(=O)CNC(=O)c2cccs2)cc1F returned eLon inh -1, RTF Ca sens act -4, RTF Ca sens inh -26, Keap1 Nrf2 FP -4 and C-LANA FP 0.
Screening CCOC(=O)CNC(=O)c1c(C)nn(-c2ccccc2)c1Cl returned eLon inh 2, RTF Ca sens act -1, RTF Ca sens inh 18*, Keap1 Nrf2 FP -1, C-LANA FP 2, EBV gp42 block -1 and RTF inh confirm -2.
CC(=O)c1ccc(NC(=O)c2noc(C(C)C)c2[N+](=O)[O-])cc1 was read as eLon inh 2, RTF Ca sens act -6, RTF Ca sens inh 188*, Keap1 Nrf2 FP -5, C-LANA FP -1, EBV gp42 block -7 and RTF inh confirm -3.
Screening CC(=O)Nc1ccc2c(O)cc(S(=O)(=O)O)cc2c1 returned eLon inh -24, RTF Ca sens act 1, RTF Ca sens inh -5, Keap1 Nrf2 FP 1 and C-LANA FP 12.
Screening CCCn1nc(C(=O)NCC2COc3ccccc3O2)c2ccccc2c1=O (configuration not stated) returned eLon inh -16, RTF Ca sens act 1, RTF Ca sens inh -8, Keap1 Nrf2 FP -5 and C-LANA FP -3.
Screening Oc1cccc(/C=N/NC(=S)Nc2cccnc2)c1O returned eLon inh 0, RTF Ca sens act -4, RTF Ca sens inh -7, Keap1 Nrf2 FP -3, C-LANA FP 0 and EBV gp42 block -1.
Screening NNc1nc(C(F)(F)F)nc2ccccc12 returned eLon inh 3, RTF Ca sens act -1, RTF Ca sens inh -15, Keap1 Nrf2 FP -2, C-LANA FP -1 and EBV gp42 block -3.
O=C1c2ccc(-c3ccc(Cl)c(C(F)(F)F)c3)cc2S(=O)(=O)c2cccc(C(=O)N3CCN(c4ccc(Cl)cn4)CC3)c21 was read as eLon inh -19, RTF Ca sens act 0, RTF Ca sens inh -13, Keap1 Nrf2 FP 2 and C-LANA FP 1.
C=CCNC(=S)Nc1cccc2ccccc12 was read as eLon inh -3, RTF Ca sens act -2, RTF Ca sens inh 20*, Keap1 Nrf2 FP 3, C-LANA FP 0, EBV gp42 block 2 and RTF inh confirm 1.
`C[C@H](O)CC(=O)O` gave eLon inh -17, RTF Ca sens act -8, RTF Ca sens inh 19*!, Keap1 Nrf2 FP -3, C-LANA FP 0 and RTF inh confirm -3.
`CCN(CC(=O)Nc1c(F)cccc1F)C(=O)/C=C/c1ccc2ccccc2n1` gave eLon inh -23, RTF Ca sens act -11, RTF Ca sens inh 20*, Keap1 Nrf2 FP 3, C-LANA FP 2 and RTF inh confirm 2.
`CCOC(=O)c1c(C=O)c(C)n(Cc2ccccc2Cl)c1C` gave eLon inh 6, RTF Ca sens act 1, RTF Ca sens inh 18*, Keap1 Nrf2 FP -3, C-LANA FP -2, EBV gp42 block -2 and RTF inh confirm -3.
`CCc1ccc[n+](-c2[nH]c(=O)sc2/C=N/N=C(\N)[O-])c1` gave eLon inh -1, RTF Ca sens act -10, RTF Ca sens inh 1, Keap1 Nrf2 FP 0, C-LANA FP -1 and EBV gp42 block -15.
`N#Cc1ccc(N2CCc3ccccc3C2)c([N+](=O)[O-])c1` gave eLon inh -12, RTF Ca sens act -2, RTF Ca sens inh 188*, Keap1 Nrf2 FP -5, C-LANA FP -2, EBV gp42 block 21 and RTF inh confirm -5.
O=C(COc1ccc(Br)cc1Cl)NC(=S)N1CCc2ccccc21 was read as eLon inh -4, RTF Ca sens act -4, RTF Ca sens inh -9, Keap1 Nrf2 FP 1, C-LANA FP 1 and EBV gp42 block -31.
For Cn1ccnc1C(O)c1ccccc1 (configuration not stated) the results were eLon inh 9, RTF Ca sens act -4, RTF Ca sens inh 0, Keap1 Nrf2 FP -1, C-LANA FP 0 and EBV gp42 block 6.
`Cc1cccc(N2CCN(Cc3ccoc3)CC2)c1C` gave eLon inh -7, RTF Ca sens act -2, RTF Ca sens inh -1, Keap1 Nrf2 FP 0, C-LANA FP 2 and EBV gp42 block -5.
`COc1ccc(CC(=O)NCCc2ccc(Cl)cc2Cl)cc1` gave eLon inh -3, RTF Ca sens act 1, RTF Ca sens inh 22*, Keap1 Nrf2 FP -3, C-LANA FP 0, EBV gp42 block 5 and RTF inh confirm -1.
O=C(CSc1nnc(CNC(=O)c2ccc(F)cc2)o1)NCC1CCCO1 (configuration not stated) was read as eLon inh 4, RTF Ca sens act -5, RTF Ca sens inh 27*, Keap1 Nrf2 FP 1, C-LANA FP -1 and RTF inh confirm 0.
